From PubChem BioAssay (NCI)
About 79,000 compounds went through this panel and 15% of them were active in at least one assay; those are over-represented in the sample as a whole. Active and inactive are the calls of the source. Cut-off read from the data, not from the text of the source: active = growth inhibition above about 70%; inactive = the rest.

test: NCI Yeast Anticancer Drug Screen. Data for the mlh1 strain (AID 171);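 note: 0% = growth of vehicle-treated control cultures of the same strain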; conditions: S. cerevisiae mlh1 strain growth inhibition; at 33.0 µM; stronger effect = higher value
Outline: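 Test agents were incubated with yeast bearing a defined DNA damage repair or cell cycle control alteration; values are growth inhibition normalised to vehicle-treated cultures.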

| Compound | growth inhibition |
| --- | --- |
| NC(=S)N/N=C1\c2ccccc2CCC1CCC1(O)CCc2ccccc2C1=O (configuration not stated) | 79% (active) |
| Cc1cccc2c(Cl)c3cccc(C)c3nc12 | 12% (inactive) |
| CC(C)OC(=O)NNc1c(Cl)cc(Cl)cc1Cl | 8% (inactive) |
| Nc1ccc2c(c1)C(=O)c1c(F)cccc1-2 | 16% (inactive) |
| N#CSCC1COc2ccccc2O1 (configuration not stated) | 77% (active) |
| Cc1ccc(S(=O)(=O)NC(=O)C2C(=O)CC3(CCCCC3)CC2=O)cc1 | 82% (active) |
| CC1=NN(C(=O)c2ccccc2O)C(=O)/C1=C/c1ccco1 | 89% (active) |

same assay, conditions: S. cerevisiae mlh1 strain growth inhibition; at 100.0 µM; stronger effect = higher value

| Compound | growth inhibition |
| --- | --- |
| CC(CN(C)C)C(=O)/C=C/c1ccc(Cl)c(Cl)c1 (configuration not stated) | 98% (active) |
| CCCCCCNCCCNc1c2cc(OC)ccc2nc2cccc([N+](=O)[O-])c12 | 98% (active) |
| NC(=S)N1N=C2c3ccccc3CC[C@H]2[C@@H]1c1ccc(Cl)cc1 | 89% (active) |
| C/C(=N/NC(=S)Nc1ccccc1C)c1ccccn1 | -6% (inactive) |
| O=C1/C(=C/c2ccc(Cl)c(Cl)c2)CNC/C1=C\c1ccc(Cl)c(Cl)c1 | 94% (active) |
| CC(C)OP(=O)(OC(C)C)C(=NCCO)NNc1ccc([N+](=O)[O-])cc1 | 87% (active) |
| N#CCC(=O)N/N=C(\c1ccccc1)C(c1ccccc1)C1(O)C(=O)Nc2c(Cl)ccc(Cl)c21 (configuration not stated) | 18% (inactive) |
| CC(C)(CN1CCCCC1)C(=O)CC(SCCS(=O)(=O)O)c1ccccc1 (configuration not stated) | 13% (inactive) |
| COC1=CCC23C(=O)C=CC(=O)C2(C1)C(=O)c1ccccc1C3=O (configuration not stated) | 95% (active) |
| CCCCN(CCCC)c1ccc(N=Nc2ccc(S(=O)(=O)O)cc2)cc1 | 94% (active) |
| c1ccc2nc3c(nc2c1)sc1ccccc13 | 23% (inactive) |
| O=C1c2ccccc2-c2ccc(N=Cc3ccccc3)cc21 | 79% (active) |
| CNC(=S)N/N=C(/C)CCC/C(C)=N/NC(=S)NC | 40% (inactive) |
| Nc1ccc(/C=C/c2ccc3cccnc3c2)cc1 | 21% (inactive) |
| COc1ccc2c3c1OC(C)C31CC(=O)CCC1CC2 (configuration not stated) | 1% (inactive) |
| CCOC(=O)Nc1ccc(C)c(NC(=O)OCC)c1 | 23% (inactive) |
| CCN(CC)CCNc1ccc2nc(C)n3c4ccc(OC)cc4c(=O)c1c23 | 16% (inactive) |
| C[N+](C)([O-])CCCNc1c2ccccc2nc2cccc([N+](=O)[O-])c12 | 95% (active) |

| Compound | growth inhibition |
| --- | --- |
| O=C(c1cc(=O)c2ccc(O)cc2o1)c1ccc(Cl)cc1Cl | 92% (active) |
| CCCNC(=O)OCc1c(COC(=O)NCCC)c(-c2ccc(Cl)c(Cl)c2)n2c1CCC2 | 57% (inactive) |
| O=C(Cc1ccccc1)NN1C(=O)C(Cl)C1c1cc(Br)cc(Br)c1O (configuration not stated) | 92% (active) |
| CCOC(=O)C(Cc1c2ccccc2cc2ccccc12)(NC(C)=O)C(=O)OCC | 0% (inactive) |
| O=[N+]([O-])/C=C/c1cc2ccc3ccccc3c2[nH]1 | 93% (active) |
| Fc1ccc(Nc2ccc3ccccc3c2)cc1 | 90% (active) |
| O=S1(=O)CCC2=CC(C(F)(F)F)=CC(C(F)(F)F)=CN21 | 98% (active) |
| O=C(Cc1ccccc1)NNc1nc(NNC(=O)c2ccncc2)nc(Nc2ccc([N+](=O)[O-])cc2)n1 | 55% (inactive) |
| CCCCS/C(=C(/C#N)C(N)=O)c1cc2c([nH]1)CCCC2 | 54% (inactive) |
| CCOC(=O)/C(=C\c1cccc(C)c1)C(C)=O | 98% (active) |
| NC(=S)N/N=C1\c2ccccc2CCC1CCC1(O)CCc2ccccc2C1=O (configuration not stated) | 81% (active) |
| Cc1cccc2c(Cl)c3cccc(C)c3nc12 | 12% (inactive) |
| CC(C)OC(=O)NNc1c(Cl)cc(Cl)cc1Cl | 8% (inactive) |
| Nc1ccc2c(c1)C(=O)c1c(F)cccc1-2 | 86% (active) |
| N#CSCC1COc2ccccc2O1 (configuration not stated) | 97% (active) |
| Cc1ccc(S(=O)(=O)NC(=O)C2C(=O)CC3(CCCCC3)CC2=O)cc1 | 88% (active) |
| CC1=NN(C(=O)c2ccccc2O)C(=O)/C1=C/c1ccco1 | 96% (active) |
